Screening results from PubChem BioAssay.
This is a sample that favours compounds with a hit; in the whole collection about 2.8% have one here.
IP6K1 inhibitor = inhibitors of human IP6K1 | IP6K1 kinase, ADP-Glo luminescence, 2 h; active compounds read low | 140,000 tested, 0.81% active | Q92551 | AID 1645851 | activity change, % (series mostly up to about 58 µM); in the data active means activity change below about -25%; further: on the % scale 0 is the no-effect control and ±100 the full control effect
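ADP-Glo luminescence measures ADP made by human IP6K1 during a 2 h RT reaction with ATP/IP6 (mix at 1.3 mM/130 uM); top library doses 57.5 and 19.1 uM final.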
KDM5B inhibitor = KDM5B demethylase inhibition; Q9UGL1; KDM5B demethylase, FDH-coupled NADH fluorescence (FDH is formaldehyde dehydrogenase); Potency, µM (highest dose often 57.7 µM), most hits filed as inhibitors; 220,000 tested, 2.6% active; AID 1347165; active means well fitted inhibition curve with a large enough effect; inconclusive means small, poorly fitted or top-dose-only effect; inactive means no such curve, though single readings can be large or run the other way; further: potency means the concentration at half of the fitted maximal effect; 0% is about no effect; nearly all actives have a fitted effect of over 70% in size
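Coupled FDH/NAD⁺ fluorescence readout. KDM5BΔAP 200 nM final; compound titration, 10 min RT preincubation; substrate mix 12.5 µM H3K4me3, 25 µM 2-OG, 50 µM Fe(II), 100 µM ascorbate, 0.25 mM NAD⁺, 0.25 U/mL FDH; ΔRFU over 30 min.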
The depositor's hits bear a star; i = inactive; ? = inconclusive; nt = no result shown.

SMILES	IP6K1 inhibitor	KDM5B inhibitor
Cc1cn2nc(C(=O)NCc3ccccc3C(F)(F)F)cc2c(N2CCCC2)n1	14.9	14.1µM*
COc1cc(C(=O)N2CC[C@@]3(O)CCN(S(C)(=O)=O)C[C@H]3C2)ccn1	-11.5	i
COc1cccc(-c2cc3c(=O)n(CCNC(=O)C4CCN(C(C)=O)CC4)ccn3n2)c1	-12.9	20µM*
CSCCNC(=O)c1nc2cccnc2n(Cc2ccccc2)c1=O	15.1	nt
O=c1ccc(N2CCC(NS(=O)(=O)c3ccccc3Cl)CC2)nn1CC1CC1	-2.7	?
COc1ccc(CN2CCNc3cnc(Oc4ccccc4)cc3C2)cc1O	8.7	?
COc1ncccc1-c1cnc2n[nH]c(-c3ccccc3C)c2n1	5.3	39.8µM*
O=C(c1cccc2[nH]ccc12)N1CCC(N2C(=O)C3(CCCCC3)C2c2ccncc2)CC1 (stereo unspecified)	0.0	22.4µM*
CCCCn1nc(C(=O)Nc2ccc(OCC#N)cc2)c2ccccc2c1=O	nt	i
O=C(Cn1ccn2nc(-c3ccc(F)cc3)c(CO)c2c1=O)NCc1ccc(F)cc1F	3.5	i
O=C(NCc1nnc2cc(-c3nc(C4CC4)no3)ccn12)C1CC1	38.7	i
Cc1cn2nc(C(=O)NCc3ccc(F)cc3F)cc2c(N2CCCC2)n1	-8.9	i
CN(C)c1cccc(-c2nccc3c(=O)cc(-c4cn[nH]c4)oc23)c1	-14.4	i
CC(C)c1noc(-c2cccn3c(CNC(=O)CC4CCCCC4)nnc23)n1	19.4	?
Cn1ccc2c(C(=O)Nc3ccc(C(N)=O)cc3)cccc21	nt	i
CN(C)c1ncc2c(n1)C(C)(C(=O)Nc1ccccc1F)CCC2 (stereo unspecified)	0.8	?
COCCNc1ncc(-c2cccc(NC(C)=O)c2)c2c1OCC2	0.0	39.8µM*
COc1ccc(-c2nc3c(c(=O)[nH]2)CCN(S(=O)(=O)c2cccs2)C3)cc1	28.7	20µM*
CCOc1ccc(NC(=O)CCS(=O)(=O)c2ccc3c(c2)CCN3C(=O)CC)cc1	nt	i
Fc1ccc(-c2nnc3ccc(NCc4cnccn4)nn23)nc1	-0.3	i
Cc1ccc2[nH]cc(CCNC(=O)/C=C/c3ccccc3F)c2c1	nt	i
CC(C)COC(=O)c1nn(-c2ccccc2)c(=O)c2ccccc12	nt	i
COc1ccc(-c2cc(C(=O)NC3CCOC3)c3cnn(C)c3n2)cc1 (stereo unspecified)	-3.5	nt
NC(=O)Cn1ccc2cc(OCC3CCN(C(=O)CCc4ccccc4)CC3)cnc21	-8.6	31.6µM*
COC(=O)CNC(=O)c1nc(C(C)(C)C)c2ccccn12	-7.8	126µM*
SMILES	IP6K1 inhibitor	KDM5B inhibitor
Nc1cccc(C(=O)NCC2CCN(Cc3cc(F)cc(F)c3)C2)c1 (stereo unspecified)	4.5	28.2µM*
COc1ccc(C2Cn3cnc(-c4nc(-c5ccc6c(c5)OCO6)no4)c3CO2)cc1 (stereo unspecified)	-17.2	14.1µM*
O=C(c1cc(-c2ccc(F)cc2)nc2ccccc12)N1CCCC(c2nc(C3CCOCC3)no2)C1 (stereo unspecified)	5.2	?
COc1cccc(NC(=O)c2cc3c(N4CCCC4)nc(C)cn3n2)c1	-5.0	35.5µM*
Cc1nc2ncccn2c1C(=O)N1CCNCC(C(=O)O)C1 (stereo unspecified)	-6.2	22.4µM*
C=CCSc1nc2c(c(=O)[nH]c(=O)n2C)n1CCC	nt	i
CCOc1ccc(C(c2c(C)[nH]n(-c3ccccc3)c2=O)c2c(C)[nH]n(-c3ccccc3)c2=O)cc1OC	-30.3*	?
CCOC(=O)c1cnc(Nc2ccc(OC)cc2OC)c2ccccc12	nt	i
O=S(=O)(c1ccccc1F)N1CCC(F)(c2nc(Cc3ccccc3)no2)CC1	11.9	nt
COc1ccc(OCCN(C)c2nc(-c3cccnc3)nc3ccccc23)cc1	nt	i
Cn1c(=O)c2c(ncn2CC(=O)Nc2ccc(Br)cc2)n(C)c1=O	nt	i
Cc1nc2cc(-c3cccc(F)c3)nn2c(C)c1CCC(=O)NCCc1ccccc1	-7.9	?
COc1cccc(Cn2c(=O)c3ccnn3c3ccc(C(=O)NCCCN(C)C)cc32)c1	9.8	?
NCCOCCOCCNC(=O)Cc1ccc(Nc2nc(NCc3ccc(F)cc3)nc(NCC3CCCCC3)n2)cc1	-1.1	nt
O=C(NCCc1ccc(Cl)cc1)c1cc(-c2cccc(C(F)(F)F)c2)c2nncn2n1	-4.1	79.4µM*
CCc1nc2ccccc2c(C(=O)OCC(=O)NC(C)(C)C)c1C	nt	i
COC1CCC12CCN(C(=O)c1nccc3ccccc13)CC2 (stereo unspecified)	-3.5	nt
